# Results from PubChem BioAssay.
# Active and inactive are the calls of the source.
# Experiments:
# [1] = tested on: Plasmodium falciparum Sir2 (PF13_0152, Sir2A); test: pfSir2 binders on small-molecule microarrays, primary screen, biochemical, small-molecule microarray, 635 nm fluorescence (AID 1098); conditions: small-molecule microarray binding, fluorescence 635 nm; higher = more signal;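 note: score merges spot fluorescence intensity with its signal-to-noise ratio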
# [2] = small-molecule microarray binders of probe aDKK1, primary screen, biochemical, biotinylated probe, 635/667 nm fluorescence (AID 1099); conditions: higher = more signal;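 note: score merges 667nm spot fluorescence with signal to noise across triplicate slides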
# [3] = small-molecule microarray binders of probe aCHRDL2, primary screen, biochemical, biotinylated probe, 635/667 nm fluorescence (AID 1100); conditions: higher = more signal
# [4] = splicing luciferase reporter signal modulators, primary screen, spliceosome inhibition project, cell-based, HEK293, splice +/- reporter (AID 1101); conditions: luminescence, 24 h, higher = more signal, called active from +8 up or from −8 down;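 note: HEK293 cells carrying a splicing-competent luciferase reporter gene; test concentration not given here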
# [5] = molecular target: Fibroblast growth factor 10 (Homo sapiens) (UniProt O15520); test: FGF10 binders on small-molecule microarrays, primary screen, biochemical, small-molecule microarray, 635 nm fluorescence (AID 1102); conditions: FGF10 binding, fluorescence 635 nm, higher = more signal
# [6] = tested on: glycogen synthase kinase-3 (GSK3A per assay name; protocol says GSK3B); test: GSK3 binders on small-molecule microarrays, primary screen, biochemical, small-molecule microarray, 635 nm fluorescence, GSK3A (AID 1103); conditions: small-molecule microarray binding, fluorescence 635 nm; higher = more signal; note: the record names both GSK3A and GSK3B
# [7] = molecular target: Epidermal growth factor receptor (Homo sapiens) (UniProt P00533); test: EGFR binders on small-molecule microarrays, primary screen, biochemical, small-molecule microarray, 635 nm fluorescence (AID 1104); conditions: EGFR binding, higher = more signal;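 note: score merges 667 nm emission intensity with spot signal to noise over triplicate slides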
# [8] = molecular target: Follistatin-related protein 3 (Homo sapiens) (UniProt O95633); test: FSTL3 binders on small-molecule microarrays, primary screen, biochemical, small-molecule microarray, 635 nm fluorescence (AID 1105); conditions: FSTL3 binding, higher = more signal;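 note: score merges emission near 667 nm and signal to noise per printed spot across three slides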
# [9] = molecular target: Dickkopf-related protein 1 (Homo sapiens) (UniProt O94907); test: DKK1 binders on small-molecule microarrays, primary screen, biochemical, small-molecule microarray, 635 nm fluorescence scan (AID 1106); conditions: DKK1 binding, higher = more signal;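 note: score merges emission near 667 nm with signal to noise over three replicate slides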
# [10] = tested on: Inhibin beta A chain (activin A); test: INHBA (activin A) binders on microarrays, primary screen, biochemical, small-molecule microarray, 635 nm fluorescence scan (AID 1107); conditions: small-molecule microarray binding, higher = more signal;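 note: mouse activin A protein probed at 4.33 µg/mL on printed slides; score merges bound-protein fluorescence near 667 nm with spot signal-to-noise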
# [11] = tested on: Human papillomavirus type 1a protein E7 (residues 44-93); test: HPV1a E7 fragment binders on microarrays, primary screen, biochemical, small-molecule microarray, residues 44-93, 635 nm fluorescence (AID 1108); conditions: small-molecule microarray binding, fluorescence 635 nm; higher = more signal;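 note: E7 fragment applied at 1 µg/mL in TBST for 1 h at 4 C; score combines spot fluorescence with its signal to noise ratio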
# [12] = modulators of HCV replicon luciferase signal, primary screen, HCV replication inhibitor project, Huh7 cells, luciferase reporter (AID 1109); conditions: 48 h, higher = more signal;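 note: huh7 hepatoma cells harbouring a luciferase neomycin HCV replicon reporter; luciferase luminescence as measure of HCV replicon replication; test concentration not given here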
# [13] = molecular target: Left-right determination factor 2 (Homo sapiens) (UniProt O00292); test: LEFTY2 binders on small-molecule microarrays, primary screen, biochemical, small-molecule microarray, 635 nm fluorescence scan (AID 1110); conditions: LEFTY2 binding, higher = more signal
# [14] = molecular target: Calmodulin-1 (Homo sapiens) (UniProt P0DP23); test: CALM1 binders on microarrays, EGTA buffer, profiling panel, biochemical, small-molecule microarray, Cy5-labelled CALM1 (AID 1111); conditions: Cy5-CALM1 binding fluorescence, higher = more signal;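 note: labelled calmodulin applied in Tris saline Tween buffer holding calcium plus EGTA and DTT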
# [15] = molecular target: Calmodulin-1 (Homo sapiens) (UniProt P0DP23); test: calcium-bound CALM1 binders on microarrays, profiling panel, artefact control for SMM control-protein annotation, biochemical, small-molecule microarray, Cy5-labelled CALM1, plus calcium (AID 1112); conditions: Cy5-CALM1 binding fluorescence, higher = more signal;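 note: score merges spot fluorescence with signal to noise from triplicate slides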
# [16] = small-molecule microarray binders of probe aWnt5a, primary screen, biochemical, biotinylated probe, 635/667 nm fluorescence (AID 1113); conditions: higher = more signal;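 note: score merges 667 nm fluorescence intensity with signal-to-noise per printed feature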
# [17] = small-molecule microarray binders of probe aShh, primary screen, biochemical, biotinylated probe, 635/667 nm fluorescence (AID 1114); conditions: higher = more signal;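 note: probe is biotin-labelled aShh protein from a stem cell growth factor screen; measures binding of labelled protein to compounds printed on the slide; score merges feature fluorescence at 667 nm with signal-to-noise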
# [18] = small-molecule microarray binders of probe aNog, primary screen, biochemical, biotinylated probe, 635/667 nm fluorescence (AID 1115); conditions: higher = more signal;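 note: probe is biotinylated aNog protein used at 0.15 µg/mL for 1 h at 4 C; z-score combines 667 nm fluorescence of each spot with its signal to noise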
# [19] = molecular target: Torsin-1A-interacting protein 1 (Homo sapiens) (UniProt Q5JTV8); test: LAP1 binders from COS7 cell lysate, primary screen, small-molecule microarray, 635/667 nm fluorescence (AID 1116); conditions: COS7-hLAP1 lysate binding, 635 nm fluorescence, higher = more signal
# [20] = molecular target: Alpha-bungarotoxin (Bungarus multicinctus) (UniProt P60615); test: alpha-bungarotoxin binders on microarray, profiling panel, artefact control for SMM control protein annotation, biochemical, small-molecule microarray, Alexa647 label, 635/667 nm fluorescence (AID 1117); conditions: alpha-BTX-A647 binding fluorescence, higher = more signal
# Alpha-bungarotoxin (Bungarus multicinctus), sequence (P60615 whole entry, looked up): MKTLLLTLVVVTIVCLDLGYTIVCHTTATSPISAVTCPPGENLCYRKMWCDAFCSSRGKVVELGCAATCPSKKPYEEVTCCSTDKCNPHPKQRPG
# Left-right determination factor 2 (Homo sapiens), sequence (O00292 whole entry, looked up): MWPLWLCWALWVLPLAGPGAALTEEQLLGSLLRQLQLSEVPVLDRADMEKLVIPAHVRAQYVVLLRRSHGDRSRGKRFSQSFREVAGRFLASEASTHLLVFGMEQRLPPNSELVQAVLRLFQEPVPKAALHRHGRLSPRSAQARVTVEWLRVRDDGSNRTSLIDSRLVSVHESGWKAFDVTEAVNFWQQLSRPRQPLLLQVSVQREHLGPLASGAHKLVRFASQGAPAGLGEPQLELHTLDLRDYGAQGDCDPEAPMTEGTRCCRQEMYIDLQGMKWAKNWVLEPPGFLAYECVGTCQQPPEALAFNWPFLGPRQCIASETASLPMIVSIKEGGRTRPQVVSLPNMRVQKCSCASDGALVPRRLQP
# Epidermal growth factor receptor (Homo sapiens), sequence (P00533 whole entry, looked up): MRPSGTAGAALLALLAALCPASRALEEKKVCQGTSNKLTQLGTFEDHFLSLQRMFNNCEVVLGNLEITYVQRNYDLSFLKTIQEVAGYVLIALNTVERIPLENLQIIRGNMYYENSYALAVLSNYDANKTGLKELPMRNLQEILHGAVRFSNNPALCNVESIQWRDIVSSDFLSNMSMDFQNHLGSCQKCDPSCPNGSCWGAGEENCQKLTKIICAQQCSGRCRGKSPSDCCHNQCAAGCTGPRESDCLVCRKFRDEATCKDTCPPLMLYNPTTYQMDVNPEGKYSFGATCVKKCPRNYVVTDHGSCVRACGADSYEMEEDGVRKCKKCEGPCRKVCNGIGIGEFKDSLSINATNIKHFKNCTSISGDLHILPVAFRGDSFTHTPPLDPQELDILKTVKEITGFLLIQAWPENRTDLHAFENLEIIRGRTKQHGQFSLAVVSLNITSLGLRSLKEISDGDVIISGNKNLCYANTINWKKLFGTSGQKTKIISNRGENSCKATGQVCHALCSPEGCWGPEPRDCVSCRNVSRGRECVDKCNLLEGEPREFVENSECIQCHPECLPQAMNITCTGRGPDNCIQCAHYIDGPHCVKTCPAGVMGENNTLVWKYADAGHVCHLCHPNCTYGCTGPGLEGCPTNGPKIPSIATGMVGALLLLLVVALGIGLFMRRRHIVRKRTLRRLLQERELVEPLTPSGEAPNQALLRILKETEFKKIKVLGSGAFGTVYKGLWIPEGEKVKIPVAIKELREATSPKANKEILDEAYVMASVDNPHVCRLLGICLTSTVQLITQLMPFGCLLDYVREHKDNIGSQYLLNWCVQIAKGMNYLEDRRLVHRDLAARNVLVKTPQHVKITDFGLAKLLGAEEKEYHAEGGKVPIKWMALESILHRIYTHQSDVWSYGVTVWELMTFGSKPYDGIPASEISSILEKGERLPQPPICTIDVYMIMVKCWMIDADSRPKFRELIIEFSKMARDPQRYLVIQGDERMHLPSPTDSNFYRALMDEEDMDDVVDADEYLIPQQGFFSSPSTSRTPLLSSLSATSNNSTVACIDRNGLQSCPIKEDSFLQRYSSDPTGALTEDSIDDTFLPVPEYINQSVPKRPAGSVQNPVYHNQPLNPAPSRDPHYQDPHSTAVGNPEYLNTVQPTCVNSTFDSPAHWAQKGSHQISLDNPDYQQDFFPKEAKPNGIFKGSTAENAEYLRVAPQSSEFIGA
# Torsin-1A-interacting protein 1 (Homo sapiens), sequence (Q5JTV8 whole entry, looked up): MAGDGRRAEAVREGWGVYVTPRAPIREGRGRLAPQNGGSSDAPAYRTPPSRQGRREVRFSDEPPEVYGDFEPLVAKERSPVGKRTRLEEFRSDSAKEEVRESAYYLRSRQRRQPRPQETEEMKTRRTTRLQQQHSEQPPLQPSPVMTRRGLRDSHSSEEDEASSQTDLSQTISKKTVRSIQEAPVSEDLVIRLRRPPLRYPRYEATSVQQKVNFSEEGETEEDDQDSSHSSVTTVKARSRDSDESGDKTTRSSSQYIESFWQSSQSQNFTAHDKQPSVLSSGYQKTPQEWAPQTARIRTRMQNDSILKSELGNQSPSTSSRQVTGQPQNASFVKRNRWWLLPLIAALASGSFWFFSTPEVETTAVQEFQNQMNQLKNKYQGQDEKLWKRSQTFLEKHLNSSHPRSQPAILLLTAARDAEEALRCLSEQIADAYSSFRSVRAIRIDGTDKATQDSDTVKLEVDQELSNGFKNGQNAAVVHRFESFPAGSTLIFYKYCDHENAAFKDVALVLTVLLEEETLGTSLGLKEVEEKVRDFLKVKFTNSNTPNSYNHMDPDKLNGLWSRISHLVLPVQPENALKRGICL
# Dickkopf-related protein 1 (Homo sapiens), sequence (O94907 whole entry, looked up): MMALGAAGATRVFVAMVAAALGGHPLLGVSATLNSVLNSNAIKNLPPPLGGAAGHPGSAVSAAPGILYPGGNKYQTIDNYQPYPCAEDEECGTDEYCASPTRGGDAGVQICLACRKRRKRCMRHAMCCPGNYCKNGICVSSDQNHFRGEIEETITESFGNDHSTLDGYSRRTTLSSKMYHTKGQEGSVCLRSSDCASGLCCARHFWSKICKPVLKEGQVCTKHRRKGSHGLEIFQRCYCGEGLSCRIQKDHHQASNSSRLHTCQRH
# Follistatin-related protein 3 (Homo sapiens), sequence (O95633 whole entry, looked up): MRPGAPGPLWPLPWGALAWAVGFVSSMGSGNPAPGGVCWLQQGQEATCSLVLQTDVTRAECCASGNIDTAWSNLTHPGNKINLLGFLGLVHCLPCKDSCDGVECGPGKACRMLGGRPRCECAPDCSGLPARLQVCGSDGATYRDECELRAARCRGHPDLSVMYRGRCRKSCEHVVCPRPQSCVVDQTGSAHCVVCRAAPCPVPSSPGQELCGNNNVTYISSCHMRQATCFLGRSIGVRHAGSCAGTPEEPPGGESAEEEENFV
# Fibroblast growth factor 10 (Homo sapiens), sequence (O15520 whole entry, looked up): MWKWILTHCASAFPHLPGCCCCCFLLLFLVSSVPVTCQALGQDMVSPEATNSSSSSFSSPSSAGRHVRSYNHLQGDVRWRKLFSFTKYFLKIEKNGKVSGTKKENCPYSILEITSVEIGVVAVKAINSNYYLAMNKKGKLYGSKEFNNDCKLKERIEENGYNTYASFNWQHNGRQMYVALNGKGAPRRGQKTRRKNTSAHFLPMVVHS
SMILES,composite z-score [1],composite z-score [2],composite z-score [3],z-score [4],composite z-score [5],composite z-score [6],composite z-score [7],composite z-score [8],composite z-score [9],composite z-score [10],composite z-score [11],z-score [12],composite z-score [13],composite z-score [14],composite z-score [15],composite z-score [16],composite z-score [17],composite z-score [18],composite z-score [19],composite z-score [20]
CCOC(=O)CCN1C(=O)[C@H]2[C@H]3[C@H](O)[C@H](O)CC(=NNC(=O)OCc4ccc(OC)cc4)[C@@H]3CC[C@H]2C1=O,0.0745,-0.0545,-0.476,0.454 (inactive),0.567,0.754,0.593,1.32,0.819,0.334,-0.75,-0.552,0.554,0.715,-0.0636,-0.124,-0.323,-0.118,0.94,1.21
O=C(CS)NCCCCCNC(=O)[C@@H]1C[C@@H]2C(=O)N[C@@H](Cc3ccccc3)C(=O)N2[C@@H]1c1ccc(O)cc1,1,0.121,0.526,0.339 (inactive),1.02,1.17,-0.146,0.265,0.325,-0.516,0.985,-0.374,0.514,0.283,-0.11,0.0004,0.149,-0.122,0.858,1.48
CC(CCN1CCc2nc(-c3ccccc3)c(-c3ccccc3)cc2C1)=NO[C@H](C)c1cn([C@@H]2COC[C@H]2O)nn1,1.1,-0.182,-0.432,0.611 (inactive),0.215,0.403,0.0515,0.343,0.0546,0.763,1.35,-0.883,0.0738,-0.307,-0.46,-0.0685,-0.0553,-0.025,0.438,0.872
COC(=O)C1(C)C=C2C(=C(c3ccccc3)C(=O)C2C)CN1 (stereo not given),0.537,1.14,1.22,1.21 (inactive),-0.174,-0.824,-0.709,-1.29,-1.16,1.45,-1.06,-0.546,-1.3,0.29,-0.0125,-0.034,-0.119,1.74,1.72,-0.422
CCOC(=O)NN=C1C[C@@H](O)[C@@H](O)[C@@H]2[C@@H]3C(=O)N(CC)C(=O)[C@@H]3CC[C@@H]12,0.163,-0.407,-0.263,0.379 (inactive),0.664,0.434,0.684,0.518,0.14,-0.232,0.788,-0.161,0.651,-0.21,-0.264,-0.118,-0.0977,-0.213,0.197,0.595
CC(C)=CCCC(C)=CCON=C1[C@H]2CCn3c(=O)n(C)c(=O)n3[C@H]2[C@H](O)[C@@H]2O[C@H]12,0.819,-0.317,-0.378,0.709 (inactive),0.868,1.26,0.779,1.05,0.921,0.832,1.32,-0.621,0.692,-0.257,-0.845,0.188,0.131,-0.0146,1.2,-0.0134
CC(C)N1CC=CC23O[C@@H]4C=CCCOC(=O)C4[C@H]2C(=O)N(CCCCCCO)[C@@H]3C1=O (stereo not given in full),0.627,-0.201,0.587,1.59 (inactive),-1.03,-1.13,-1.13,-1.22,-1.59,0.12,-0.558,-0.845,-1.39,-0.0847,0.749,-0.252,-0.221,0.0432,-0.423,-0.866
Cc1cc2c(nc1C)CCCN2CC(C)ON=C1[C@H]2CCn3c(=O)n(-c4ccccc4)c(=O)n3[C@H]2[C@H](O)[C@@H]2O[C@H]12 (stereo not given in full),0.508,-0.013,-0.499,-0.736 (inactive),0.618,1.1,0.822,0.828,0.686,0.693,0.862,-3.29,0.377,-0.135,-0.458,-0.0077,0.767,0.066,0.184,0.515
CO[C@@H]1COC(=O)CC=C[C@@H](C)[C@@H]2C=C[C@@H](O)[C@@H](COC(=O)CC=C[C@H]1C)O2,0.661,-0.325,-1.08,-0.953 (inactive),0.954,0.524,0.935,1.48,0.804,1.12,-0.438,0.464,1.12,-1.24,-2.11,-0.252,0.0756,-0.444,-0.208,-0.114
Cc1cc2c(nc1C)CCCN2CC(O)CN1CCN(C)CC1 (stereo not given),0.478,0.859,0.337,0.154 (inactive),0.721,0.132,0.752,0.79,1.02,-1.07,0.329,-0.162,0.625,-0.441,-0.482,0.212,0.116,-0.23,0.395,0.908
COC(=O)[C@@H]1CC[C@H](C)[C@@H](c2ccc(C)cc2)N1C(=O)c1ccc(C=NOC(C)CN2CCCCc3nc(C)c(C)cc32)cc1 (stereo not given in full),0.775,-0.136,0.174,-0.423 (inactive),0.127,-0.626,0.598,0.0406,0.323,1.49,-0.278,-3.62,0.359,-0.0385,0.076,0.0437,0.0893,0.0274,0.652,0.709
